From PubChem BioAssay
p53null 32C tox = qHTS Screen for Compounds that Selectively Target Cancer Cells with p53 Mutations: Cytotoxicity of p53 Null Cells at the Permissive Temperature; Potency, µM (top dose mostly 46.1 µM), for the others: top-dose activity change, negative = cytotoxicity, hits mostly cytotoxic; actives 0.62% (n = 55,000); H1299-neo p53 null cells, ATP luminescence, 24 h, 32C;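 also: potency is read from the fitted curve at half-maximal effect; 0% = DMSO only and -100% = full killing by 100 µM tamoxifen; nearly all actives have a fitted effect of over 55% in size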
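H1299-neo (p53-null) cells, 600/well, were pre-incubated overnight at 37C, then exposed to compounds at up to 46 uM for 24 hr at 32C. Viability was measured as ATP content by luminescence, and AC50 values came from Hill fits.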
S16 F2sN tox = Cell viability qHTS assay in S16 Pmp22-F2sN cells; S16 Pmp22-F2sN Schwann cells viability, CellTiter-Glo, 24 h; actives 0.48% (n = 43,000); AID 1508642, 2021; Potency, µM (top dose mostly 57.5 µM), for the others: top-dose activity change, negative = cytotoxicity, hits mostly cytotoxic; also: potency is read from the fitted curve at half-maximal effect; % is scaled to controls: 0 for no effect and ±100 for the full control effect; nearly all actives have a fitted effect of over 65% in size
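S16 Schwann cells carrying the Pmp22-F2sN reporter, seeded in 1536-well format, were exposed to library compounds for 24 h at 37C. Viability was read as CellTiter-Glo luminescence after 15 min at room temperature.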
PMP22 txn = Cell-based coincidence reporter assay to measure PMP22 gene transcription in S16 Pmp22-F2sN cells - Primary screen. S16 Pmp22-F2sN Schwann cells (luciferase reporters placed in the Pmp22 gene), FLuc/NLuc coincidence luminescence, 24 h. Potency, µM (top dose mostly 57.5 µM), inactives show top-dose activity change, negative = inhibition, usual class: inhibitors. actives 2% (n = 43,000); active = clear falling dose curves in both reporters; inconclusive = both reporters move, but less clearly or upward; inactive = either reporter flat; the % is the NLuc reporter signal; also: potency is read from the fitted curve at half-maximal effect; % is scaled to controls: 0 for no effect and ±100 for the full control effect
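Rat S16 Pmp22-F2sN cells, 500-1,000/well in phenol red-free DMEM + 10% FBS, compound-treated 24 h (37C, 5% CO2). Luminescence: FLuc read, Stop&Glo added, NLuc read.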
pS6 MEF inh = Acumen qHTS Assay for Inhibitors of the mTORC1 Signaling Pathway in MEF (Tsc2-/-, p53-/-) Cells: Sytravon; Potency, µM (series often up to 38.3 µM), for inactives: at the highest dose activity change, negative = inhibition, usual class: inhibitors; actives 0.78% (n = 44,000); AID 493208, 2011; Tsc2-/- p53-/- MEF, phospho-rpS6 immunofluorescence/PI, 24 h;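 also: potency is read from the fitted curve at half-maximal effect; plate controls were DMSO for no effect and rapamycin for full effect; nearly all actives have a fitted effect of over 50% in size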
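Immunofluorescence of rpS6 phosphorylation in Tsc2-/-, p53-/- MEFs after 24 h compound exposure, normalized to propidium iodide signal. Activity is expressed as % positive cells, thresholded with 7.5 nM rapamycin.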
p53null 39C tox = qHTS Screen for Compounds that Selectively Target Cancer Cells with p53 Mutations: Cytotoxicity of p53 Null Cells at the Nonpermissive Temperature; H1299 p53-null (neo) cells, 39C, ATPlite viability, 24 h; Potency, µM (top dose mostly 46.1 µM), without a hit: at the highest dose activity, negative = cell killing, hits mostly cytotoxic; actives 0.97% (n = 55,000); AID 904, 2007;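 also: potency is read from the fitted curve at half-maximal effect; 0% = DMSO only and -100% = full killing by 100 µM tamoxifen; nearly all actives have a fitted effect of over 50% in size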
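Cells seeded at 600/well, 37C overnight. Compound added (up to 46 uM), plates shifted to 39C for 24 hr. ATPlite added, luminescence read after 20 min at room temperature.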
OvCa metastasis = Primary qHTS assay for Inhibitors of ovarian cancer metastasis using an organotypic tumor microenvironment (TME) model. SKOV3ip1-GFP adhesion/invasion on 3D omental model, fluorescence. Potency, µM (highest dose often 45.8 µM), inactives show top-dose activity change, negative = inhibition, hits mostly inhibitors. actives 0.1% (n = 46,000). AID 1963576, 2024;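 also: potency is read from the fitted curve at half-maximal effect; plate controls were DMSO wells for no effect and tomatine positive control wells for full effect; nearly all actives have a fitted effect of over 65% in size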
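A 3D layer of primary human omental fibroblasts, mesothelial cells, fibronectin and collagen I, grown 48 hr, received SKOV3ip1-GFP cells in serum-free medium plus compounds at 0.36-46 umol/L. After 2 hr RT and 16 hr 37 C, fixed adherent GFP cells were counted; normalized to DMSO and tomatine.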
NLuc saturating = Biochemical NLuc saturation counterscreen for small molecule modulators of PMP22 gene expression - Nano-Glo assay | Potency, µM (top dose mostly 57.5 µM), inactives show top-dose activity change, negative = inhibition, actives largely listed as inhibitors | actives 4% (n = 690) | shares compounds with PMP22 txn | Secreted NLuc enzyme (filtered S16 cell medium), Nano-Glo luminescence; also: potency is read from the fitted curve at half-maximal effect; % is scaled to controls: 0 for no effect and ±100 for the full control effect
NLuc Km counter = Biochemical coelenterazine-based NLuc counterscreen for small molecule modulators of PMP22 gene expression - Km assay; shares compounds with PMP22 txn; secreted NLuc enzyme, coelenterazine luminescence, Km conditions; Potency, µM (top dose mostly 57.5 µM), for inactives: top-dose activity change, negative = inhibition, usual class: inhibitors; actives 5% (n = 690); also: potency is read from the fitted curve at half-maximal effect; % is scaled to controls: 0 for no effect and ±100 for the full control effect
FLuc ctr PMP22 = Biochemical FLuc counterscreen for small molecule modulators of PMP22 gene expression; Potency, µM (titrated, usually from 57.5 µM), for the others: at the highest dose activity, negative = inhibition, usual class: inhibitors; shares compounds with PMP22 txn; purified P. pyralis FLuc, luminescence, 10 min; 690 tested, under 10 active; also: % of control where 0% means no effect
Target sequence (P08659 whole entry, looked up): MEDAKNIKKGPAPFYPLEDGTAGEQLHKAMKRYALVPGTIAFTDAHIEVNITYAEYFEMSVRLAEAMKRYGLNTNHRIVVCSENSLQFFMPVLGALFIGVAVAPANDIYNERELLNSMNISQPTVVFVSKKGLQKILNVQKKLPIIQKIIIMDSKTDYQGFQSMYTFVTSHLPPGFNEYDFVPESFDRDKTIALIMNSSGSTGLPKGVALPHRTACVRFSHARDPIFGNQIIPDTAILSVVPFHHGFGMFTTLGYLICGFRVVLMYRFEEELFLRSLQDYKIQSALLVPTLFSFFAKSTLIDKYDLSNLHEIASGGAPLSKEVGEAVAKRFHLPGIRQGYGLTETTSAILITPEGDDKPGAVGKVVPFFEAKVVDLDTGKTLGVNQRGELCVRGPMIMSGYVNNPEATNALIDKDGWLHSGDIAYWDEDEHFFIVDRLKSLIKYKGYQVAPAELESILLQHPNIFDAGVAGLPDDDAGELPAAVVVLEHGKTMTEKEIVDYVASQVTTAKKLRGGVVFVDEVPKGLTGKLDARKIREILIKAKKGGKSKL
S16 viab conf = Cell viability qHTS assay in S16 Pmp22-F2sN cells - Confirmatory screen; shares compounds with PMP22 txn; S16 Schwann cells viability, CellTiter-Glo ATP luminescence, 24 h; Potency, µM (series often up to 57.5 µM), inactives show at the top dose activity change, negative = viability loss, most hits filed as cytotoxic; actives 7% (n = 690); AID 1508641, 2021; also: potency is read from the fitted curve at half-maximal effect; % is scaled to controls: 0 for no effect and ±100 for the full control effect
PMP22 txn cnf = Cell-based coincidence reporter assay to measure PMP22 gene transcription in S16 Pmp22-F2sN cells - Confirmatory screen; actives 22% (n = 690); Potency, µM (series often up to 57.5 µM), inactives show top-dose activity change, negative = inhibition, actives largely listed as inhibitors; AID 1508646, 2021; shares compounds with PMP22 txn; S16 Schwann cells Pmp22-F2sN, dual luciferase, 24 h; active = clear falling dose curves in both reporters; inconclusive = both reporters move, but less clearly or upward; inactive = either reporter flat; the % is the FLuc reporter signal; also: potency is read from the fitted curve at half-maximal effect
Starred values were filed as active, the others as inactive; i = inactive; ? = inconclusive; . = no result given. Most compounds without a hit are left out; they make up all but 3.1% or so of the library. Unless noted, calls follow the shape of the dose curve; as a rule, active = well fitted curve in the direction sought with a large enough effect; inconclusive = small, poorly fitted or top-dose-only effect, or another doubt; inactive = no such curve, though single readings can be large; an effect the other way counts as inactive or inconclusive.

SMILES	p53null 32C tox	S16 F2sN tox	PMP22 txn	pS6 MEF inh	p53null 39C tox	OvCa metastasis	NLuc saturating	NLuc Km counter	FLuc ctr PMP22	S16 viab conf	PMP22 txn cnf
COc1ccc(Cn2c(SCC(=O)N(C)Cc3ccccc3)nc3ccccc32)cc1	18%	-26%	20µM*	0%	11%	-3%	?	?	?	-11%	-9%
COCCNc1nc2c(S(=O)(=O)c3ccc(C)c(C)c3)nnn2c2ccc(Cl)cc12	-5%	-10%	10%	-3%	14%	7%	.	.	.	.	.
Clc1ccc(-c2noc3ncnc(NC4CCCCC4)c23)cc1	-4%	0%	?	0%	1%	i	-8%	-1%	-3%	-10%	?
COc1cc(C2CC(=O)c3c([nH]c(C(=O)OCC4CCCCC4)c3C)C2)cc(OC)c1OC (configuration not stated)	-14%	-11%	5.7µM*	-20%	-28%	18%	.	.	.	.	.
CN1CCN(c2ncc(-c3cc(Cl)cc(Cl)c3Cl)c(N)n2)CC1	.	.	.	.	.	3%	.	.	.	.	.
COc1cc(N2CCN(C)CC2)ccc1Nc1nc(N)c(C(=O)c2c(Cl)cccc2Cl)s1	.	.	.	.	.	8%	.	.	.	.	.
CCCN1CCN(CCCNC(=O)c2cc3c(Cl)nc4ccccc4c3s2)CC1	-5%	20%	13µM*	-10%	-17%	-4%	-16%	8%	-1%	?	-9%
